Pf Dd2 growth: blocks in vitro growth of P. falciparum Dd2. P. falciparum Dd2 growth, SYBR Green, 72 h. Potency, µM (top dose mostly 28.9 µM), without a hit: at the highest dose activity, negative = inhibition, actives largely listed as inhibitors. actives 4.3% (n = 120,000). AID 1347417; active = well fitted inhibition curve with a large enough effect;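 also: plate controls were DMSO vehicle for no effect and reference drug for full effect; nearly all actives have a fitted effect of over 65% in size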
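Readout: SYBR Green fluorescence, 485 nm excitation, 535 nm emission, after ~16 h lysis at 37C. Before that, Dd2-infected red cells (2.5% hematocrit) grew 72 h with compound, 29 uM top final concentration.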
The depositor's hits bear a star; [ ] = another dose, or the depositor's remark. This excerpt belongs to a sample that is enriched for hits. Potency is read from the fitted curve at half-maximal effect.

How did CCOc1ccc(NC(=O)N2CCc3cc(OC)c(OC)cc3C2CNC(=O)NC(C)C)cc1 (stereo not drawn) do in these assays?
Pf Dd2 growth: -3%

Results for COc1ccc(NC(=O)c2sc3nc(C(F)(F)F)cc(C)c3c2N)cc1OC ?
Pf Dd2 growth: -9%

How did O=C(NC1CCCCC1)N[C@H]1CCN2C(=O)c3cc(-c4ccccc4)ccc3NC(=O)[C@H]12 do in these assays?
Pf Dd2 growth: 8%[44.1 µM]

What do the screens show for `CN(C)Cc1cc(C[C@@H]2C[C@H](NC(=O)CC(C)(C)C)C2(C)C)no1`?
Pf Dd2 growth: 14µM*

What do the screens show for `Cn1nc(C2CCN(C(=O)Cc3ccccc3)CC2)c2c1CCOC2`?
Pf Dd2 growth: 21%[5.79 µM]

What do the screens show for `CC(=O)c1cccc(NC(=O)NC[C@H]2C[C@@H]3CCN2C[C@@H]3c2cc(-c3cccs3)nc(C)n2)c1`?
Pf Dd2 growth: inactive

How did O=C(CCC1N=C2c3ccccc3N=C(SCc3ccc(F)cc3)N2C1=O)N1CCN(c2ccccc2)CC1 (stereo not drawn) do in these assays?
Pf Dd2 growth: 13µM*

How did COc1ccccc1CN1CC(CNC(=O)c2ccccc2)C2(C1)CN(c1ccccc1)C2 (stereo not drawn) do in these assays?
Pf Dd2 growth: inactive

Results for Cc1nc(-c2ccccc2Br)cc([C@H]2CN3CC[C@H]2C[C@@H]3CNC(=O)c2cccs2)n1 ?
Pf Dd2 growth: -21%

What do the screens show for `CNC(=O)Nc1ccc(C)n(CC(=O)NCc2ccc(Cl)cc2)c1=O`?
Pf Dd2 growth: -14%

Results for CC(=O)NC1(C)CCCN(Cc2cc(Br)cs2)C1 (stereo not drawn) ?
Pf Dd2 growth: inactive

Results for CCOc1ccc2oc(=O)cc(CN3CCN(C(=O)c4ccc(OC)c(OC)c4)CC3)c2c1 ?
Pf Dd2 growth: -9%

What do the screens show for `O=C(C1CCN(S(=O)(=O)c2ccc(Br)s2)CC1)N1CCN(c2ccc(F)cc2)CC1`?
Pf Dd2 growth: -8%

How did Cn1cc(-c2cnc3[nH]cc(CC(=O)Nc4ccccc4Cl)c3c2)cn1 do in these assays?
Pf Dd2 growth: -19%[44.1 µM]

Results for O=C1NC2(CCCN(Cc3ccc(F)cc3)C2)COc2ccccc21 (stereo not drawn) ?
Pf Dd2 growth: -15%

Results for CC1(C)[C@H](Cc2cc(CN3CCOCC3)on2)C[C@@H]1NS(=O)(=O)Cc1ccccc1 ?
Pf Dd2 growth: -24%[44.1 µM]

What do the screens show for `O=C1NC(=NC2CCCCC2)C2(CCN(Cc3ccsc3)CC2)N1c1cccnc1`?
Pf Dd2 growth: -3%

What do the screens show for `CCC(C)Cn1c(COc2ccc(OC)cc2)nc2ccccc21` (stereo not drawn)?
Pf Dd2 growth: inactive

Results for O=C([C@@H]1C[C@H](Oc2cccnc2)CN1)N1CCCC1 ?
Pf Dd2 growth: -3%

Results for O=C([C@@H]1C[C@H](Oc2cccnc2)CN1C(=O)CCc1ccccc1)N1CCOCC1 ?
Pf Dd2 growth: -6%

Results for CN1C(=O)CC(C(=O)O)C12CCN(Cc1cccc(Cn3cccn3)c1)CC2 (stereo not drawn) ?
Pf Dd2 growth: 8%

How did Cc1ccc(C2Cn3nnc(C(=O)N4CCN(C(=O)c5cccc(C)c5)CC4)c3CO2)cc1 (stereo not drawn) do in these assays?
Pf Dd2 growth: -22%

Results for CC(=O)Nc1ccc(CN2CCC3(CC2)C(=O)Nc2ccccc23)cc1 ?
Pf Dd2 growth: -14%

How did CC1=C[C@@H](CNS(=O)(=O)c2cccc(C#N)c2)[C@H](C(C)C)C[C@H]1CC(=O)Nc1ccccn1 do in these assays?
Pf Dd2 growth: -21%

What do the screens show for `Cc1ccc(/C=C/c2onc(C)c2S(=O)(=O)N2CCC(C(=O)Nc3ccc(OC(F)(F)F)cc3)CC2)cc1`?
Pf Dd2 growth: 62%

What do the screens show for `O=C(Cc1cccs1)N1CCCN(C(=O)C2CC2)c2ccccc21`?
Pf Dd2 growth: -16%

Results for COc1ccc(NC(=O)Cc2c[nH]c3ncc(-c4ccccc4)cc23)cc1 ?
Pf Dd2 growth: -21%[44.1 µM]

Results for O=C1CCN(S(=O)(=O)c2ccccc2)CCCN(Cc2cccc3[nH]ccc23)CCN1 ?
Pf Dd2 growth: 7.9µM*

Results for CC1=C[C@@H](CNCc2ccccc2O)[C@H](C(C)C)C[C@H]1Cc1nc2c(C)cccc2[nH]1 ?
Pf Dd2 growth: -25%[44.1 µM]

Results for CCCNC(=O)NCCn1c(C)cnc1-c1ccncc1 ?
Pf Dd2 growth: 5%

Results for CCCOc1ccccc1C(C)Nc1nc(-c2cccnc2)nc2c1CNC2 (stereo not drawn) ?
Pf Dd2 growth: 11µM*

Results for COc1ccc2c(CNCc3cccs3)c(C(=O)O)n(Cc3ccccc3)c2c1 ?
Pf Dd2 growth: -18%

How did CN1CCCCCCN(Cc2ccc3[nH]ccc3c2)[C@H]2CCC[C@H]2C1=O do in these assays?
Pf Dd2 growth: 2µM*

What do the screens show for `COC(=O)c1sc(-c2ccccc2)cc1NC(=O)Nc1ccccc1Cl`?
Pf Dd2 growth: 11µM*

Results for C=C[C@H]1CN2CC[C@H]1C[C@@H]2CNC(=O)Nc1ccc(C(C)(C)C)cc1 ?
Pf Dd2 growth: inactive

How did O=C(NCc1cccc(Cl)c1)c1cc2c(s1)CCN(C(=O)c1ccccc1)C2 do in these assays?
Pf Dd2 growth: 10µM*

What do the screens show for `CC(C)(C)OC(=O)N1CCC(c2c(C(=O)N3CCN(c4ncccn4)CC3)cnn2-c2ccccc2)CC1`?
Pf Dd2 growth: -2%

How did C[C@H]1[C@@H]2[C@@H](O)C([C@H](C)C(=O)N(C)Cc3ccccc3)CC[C@@]2(C)CC[C@@H]1NC(=O)c1ccccn1 (stereo partly drawn) do in these assays?
Pf Dd2 growth: -3%

Results for CCOC(=O)c1c(C)oc2nc(C)nc(NCCc3ccc(OC)c(OC)c3)c12 ?
Pf Dd2 growth: -25%

What do the screens show for `O=C(CCCc1nc(-c2ccccc2)no1)Nc1cc(C(F)(F)F)cc(C(F)(F)F)c1`?
Pf Dd2 growth: -9%

Results for CC(C)CCNC(=O)Cn1ccn2nc(-c3ccc(F)cc3)c(CO)c2c1=O ?
Pf Dd2 growth: inactive

What do the screens show for `COCCNC(=O)C(=O)Nc1ccc2nc3n(c(=O)c2c1)CCCCC3`?
Pf Dd2 growth: -17%

Results for COc1ccc(-c2cc([C@H]3CN4CC[C@H]3C[C@@H]4CN)n(C)n2)cc1OC ?
Pf Dd2 growth: 11µM*

Results for CCOc1ccc(NC(=O)Cn2cc(C(=O)C3CC3)c3ccccc32)cc1 ?
Pf Dd2 growth: 5%

What do the screens show for `Cn1cc(-c2cnc3[nH]cc(CC(=O)Nc4cccc(F)c4)c3c2)cn1`?
Pf Dd2 growth: 6.3µM*

How did CC(Cc1ccc2c(c1)OCO2)CN1CCC(CO)(CN2CCCC2)CC1 (stereo not drawn) do in these assays?
Pf Dd2 growth: 5µM*

How did CCN1C(=O)CCN(CC2CCCCC2)CC12CCOCC2 do in these assays?
Pf Dd2 growth: 3.5µM*

What do the screens show for `CCOc1cccc(CNC(=O)c2c(C)sc3ccn(CC)c(=O)c23)c1`?
Pf Dd2 growth: -11%

Results for O=C(CCC1N=C2c3ccccc3N=C(SCC(=O)NCCc3ccccc3)N2C1=O)NCc1ccc(F)cc1 (stereo not drawn) ?
Pf Dd2 growth: -19%

Results for CC1=C[C@@H](CNC(=O)CC2(CC(=O)O)CCCC2)[C@H](C(C)C)C[C@H]1Cc1nc2ccc(F)cc2[nH]1 ?
Pf Dd2 growth: inactive

What do the screens show for `COc1ccc(C2=C(C(C)=O)Sc3nnc(-c4ccccc4)n3N2C(C)=O)cc1`?
Pf Dd2 growth: -13%

Results for CCNC(=O)c1ccc2c(c1)C1(CCN(CC3CC3)C1)CN2Cc1ccccc1 (stereo not drawn) ?
Pf Dd2 growth: inactive

How did COC(=O)c1cn([C@H]2CO[C@H]3[C@@H]2OC[C@@H]3NC(=O)Nc2ccc(OC)cc2)nn1 do in these assays?
Pf Dd2 growth: 14%[44.1 µM]

What do the screens show for `Cc1ccc(-n2nc3c(N4CCC(C(=O)NC5CCCCC5)CC4)nnc(C)c3c2C)cc1`?
Pf Dd2 growth: 10%

Results for COc1cc2c(cc1Oc1ccccc1)NC(=O)C21CCN(Cc2ccccc2)CC1 ?
Pf Dd2 growth: inactive

Assay outcomes: PubChem BioAssay, National Center for Advancing Translational Sciences (NCATS)
